Bioassay records (PubChem BioAssay)
Sampled rows, rich in hits. Any-hit rate of the full collection: about 1.7%.
IDH1 R132H inh: blocks human mutant IDH1 R132H enzyme. O75874. IDH1-R132H enzyme, NADPH consumption, diaphorase/resazurin fluorescence. Potency, µM (doses to about 76.6 µM), without a hit: at the top dose activity change, negative = inhibition, actives largely listed as inhibitors. actives 0.093% (n = 390,000); further: potency means the concentration at half of the fitted maximal effect; on the % scale 0 is the no-effect control and ±100 the full control effect; nearly all actives have a fitted effect of over 65% in size
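IDH1-R132H (0.5 ug/mL) preincubated 30 min with compound, then NADPH (0.016 mM) and alpha-KG (2 mM) added; 80 min at RT, pH 7.5. Remaining NADPH coupled via diaphorase/resazurin to fluorescence (540/590 nm); concentration-response curves normalized to no-enzyme control.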
LDHA block: blocks human lactate dehydrogenase A | P00338 | purified LDHA, NADH/diaphorase-resazurin fluorescence; active compounds read low | activity change, % (values are at about 110 or 230 µM) | actives 0.15% (n = 480,000); in the data active means activity change below about -30%; inconclusive means mostly about -25% to -30%;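 further: plate controls were DMSO wells for no effect and wells without enzyme for full effect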
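Enzyme activity of human lactate dehydrogenase 5 (2 nM; 0.06 mM NADH, 0.2 mM pyruvate, 5 min, RT) is measured via a resazurin/diaphorase fluorescence readout of residual NADH.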
GLP-1R agonist: activates the human GLP-1 receptor; Potency, µM (series often up to 45.6 µM), for inactives: at the highest dose activation, most hits filed as activators; AID 624172; P43220; HEK293 GLP-1R CRE-luciferase, luminescence, 4-6 h; cells express a hypersensitive GLP-1R form; actives 0.007% (n = 380,000); further: potency means the concentration at half of the fitted maximal effect; % of control where 0% means no effect
GLP1R cytotox: cytotoxicity in counter-screen for GLP-1R inverse agonists. HEK293 cAMP-luciferase reporter cells, luminescence, 24 h. Potency, µM (top dose mostly 38.3 µM), for the others: at the highest dose activity change, negative = inhibition, usual class: inhibitors. actives 0.13% (n = 410,000). AID 624418;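 further: loss of luciferase light is scored as toxicity; potency means the concentration at half of the fitted maximal effect; on the % scale 0 is the no-effect control and ±100 the full control effect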
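Seeding density was 200 cells/uL; after overnight-length (12 h) culture, 23 nL compounds went on for 24 h at 37 °C. Readout used a luciferase detection reagent, luminescence taken after 12 min at room temperature.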
PTHR1 agonist: PTHR1 (human) receptor agonism; Q03431; HEK293 GP2 PTHR1 cells, GloSensor cAMP luminescence, 1 h; Potency, µM (doses to about 115 µM), for the others: at the highest dose activation, usual class: activators; actives 0.075% (n = 410,000); AID 743266; further: potency means the concentration at half of the fitted maximal effect; nearly all actives have a fitted effect of over 55% in size
Target sequence (Q03431 whole entry, looked up): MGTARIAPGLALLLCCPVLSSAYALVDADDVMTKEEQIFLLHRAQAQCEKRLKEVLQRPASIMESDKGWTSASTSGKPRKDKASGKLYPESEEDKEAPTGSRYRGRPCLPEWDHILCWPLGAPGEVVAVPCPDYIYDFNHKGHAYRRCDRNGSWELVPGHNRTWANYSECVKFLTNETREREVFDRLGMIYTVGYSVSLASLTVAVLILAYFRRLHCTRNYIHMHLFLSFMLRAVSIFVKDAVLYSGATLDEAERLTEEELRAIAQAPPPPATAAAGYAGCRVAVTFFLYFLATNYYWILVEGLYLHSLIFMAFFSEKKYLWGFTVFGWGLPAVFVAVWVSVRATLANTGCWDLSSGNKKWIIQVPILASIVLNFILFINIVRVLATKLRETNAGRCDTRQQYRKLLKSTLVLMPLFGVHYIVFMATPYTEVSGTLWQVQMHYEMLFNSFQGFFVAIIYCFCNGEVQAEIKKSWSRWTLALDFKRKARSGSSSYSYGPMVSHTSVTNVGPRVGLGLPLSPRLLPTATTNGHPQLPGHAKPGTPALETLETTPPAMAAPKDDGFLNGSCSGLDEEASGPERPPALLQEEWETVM
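HEK-293-derived GP2 cells expressing PTHR1 and a GloSensor cAMP reporter, 3,000/well, plated overnight, given luciferin plus IBMX (each 0.5 mM as added) for 1 h at 37 °C, then compound for 1 h at 37 °C. Luminescence was read after 15 min at room temperature.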
GLP1R inv ag: GLP-1 receptor (human) inverse agonism | Potency, µM (doses to about 38.3 µM), inactives show at the top dose activity change, negative = inhibition, most hits filed as inhibitors | actives 1.6% (n = 410,000) | HEK293 GLP-1R CRE-luciferase, luminescence, 24 h; GLP-1R form is constitutively active; further: potency means the concentration at half of the fitted maximal effect; on the % scale 0 is the no-effect control and ±100 the full control effect; nearly all actives have a fitted effect of over 55% in size
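Inverse agonists were sought by their lowering of basal cAMP reporter luciferase output in HEK293 cells stably carrying constitutively active human GLP-1R, after 24 h compound treatment.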
The depositor's hits bear a star; i = inactive; ? = inconclusive; / = not tested or not shown; ! = not confirmed by another sample; [ ] = another dose, or the depositor's remark. Unless noted, the call rests on the fitted dose curve; in most records, active means well fitted curve in the direction sought with a large enough effect; inconclusive means small, poorly fitted or top-dose-only effect, or another doubt; inactive means no such curve, though single readings can be large; an effect the other way counts as inactive or inconclusive.

SMILES | IDH1 R132H inh | LDHA block | GLP-1R agonist | GLP1R cytotox | PTHR1 agonist | GLP1R inv ag
CC(=O)C1=C(OC(=O)c2ccc(F)cc2)c2ccccc2S(=O)(=O)N1C(C)C | / | -2.0 | / | / | / | /
Cc1ccccc1C(NC(=O)C1CCN(Cc2ccc(Oc3ccccc3)cc2)CC1)c1ccsc1 (stereo unspecified) | / | -1.0 | -8.1% | -7.7% | 5.2% | ?
CC(C)CC(=O)NC(NC(=S)Nc1cccc2cccnc12)C(Cl)(Cl)Cl (stereo unspecified) | 2.3% | -0.8 | -19.2% | -16.7% | i | 7.94µM*
O=[N+]([O-])c1ccc(-c2c(-c3ccccc3)ncc3ccc(F)cc23)cc1 | 12.6% | 0.8 | -0.1% | -3.5% | -60.6% | ?
Cc1nonc1CC(=O)N1CCc2c([nH]c3ccccc23)C1c1ccccc1F (stereo unspecified) | 9.1% | -4.3 | 8.7% | -9.4% | i | ?
O=C(O)c1cnc(-c2ccccc2)nc1Sc1ccccc1 | -3.5% | -39.7* | -7.6% | 23.5% | -2.4%[57.5 µM] | 0.9%
Cc1cccc2sc(N(CCCN(C)C)C(=O)CCc3ccccc3)nc12 | 8.3% | 1.6 | -13.3% | ? | i | 2.82µM*
CC(Oc1cccc(Cl)c1)C(=O)Nc1nc(-c2ccccn2)cs1 (stereo unspecified) | 8.1% | 5.1 | 1.4% | ? | -16.7% | 5.01µM*
CCc1ccc(C(C)NC(=S)NCc2ccc(F)cc2)cc1 (stereo unspecified) | -14.3% | -1.0 | 8.3% | ? | -33.5% | ?
COc1ccc(C(=O)COC(=O)/C=C/c2c(Cl)nc3sccn23)cc1Br | / | 13.8 | / | / | / | /
Cn1nc(C(=O)OCC(=O)NC(C)(C#N)C2CC2)c2ccccc2c1=O (stereo unspecified) | / | -1.4 | / | / | / | /
CCC(=O)Nc1c(-c2cc(=O)oc3cc(C)c(Cl)cc23)oc2ccccc12 | / | 0.5 | / | / | / | /
CCCCN1CC(COCc2ccccc2)Oc2ccccc2S1(=O)=O (stereo unspecified) | 7.3% | -5.2 | 8.4% | 15.0% | -23.8% | 11.2µM*
CCCCN=C1NN=C(c2ccc(C)c(C)c2)CS1 | -15.8% | -4.4 | 6.7% | ? | -7.9% | ?
COc1ccc(/C=C2/CCC(CN3CCOCC3)C2=O)cc1 (stereo unspecified) | -2.8% | -1.8 | -17.1% | 5.01µM* | -38.2% | 5.62µM*
C[C@@H]1CC=C[C@H]2[C@H]1C(=O)N(Cc1ccccc1)[C@H]2c1ccc(-c2ccc(N(C)C)cc2)cc1F | 0.0% | -0.2 | 0.4% | 2.9% | i | 7.94µM*
CCC(Oc1ccc(F)cc1)C(=O)Nc1nc(-c2ccc(F)cc2)ns1 (stereo unspecified) | -11.7% | -0.4 | / | -23.7% | -47.5% | 10µM*
Cc1c(C(=O)NC(C)c2ccccc2)sc2ncnc(N(C)C3CCCCC3)c12 (stereo unspecified) | 0.0% | -6.6 | / | 6.9% | i | 11.2µM*
O=C(c1ccc(S(=O)(=O)Cc2ccccc2Cl)c([N+](=O)[O-])c1)N1CCN(c2ccccn2)CC1 | 22.3% | -7.5 | -0.6% | -4.0% | -38.7% | 10µM*
O=[N+]([O-])c1cnc(Sc2ccncn2)s1 | -4.2% | 3.0 | -6.6% | 2.82µM* | -64.0% | ?
Cc1cc(C(=O)OCCOc2ccccc2C)c2ccccc2n1 | / | 7.8 | / | / | / | /
CCCSc1cc(N2CCOCC2)nc(-c2ccccc2Cl)n1 | 3.4% | 0.1 | 8.3% | -13.4% | -9.2%[57.5 µM] | 10µM*
Cc1ccc(CN(C)Cc2ccc(C#N)cc2)o1 | / | 1.6 | / | / | / | /
CC(C)COc1ccc(C(=O)N(CC(=O)Nc2ccccc2C(F)(F)F)Cc2ccco2)cc1 | 8.1% | -5.5 | 10.8% | ? | i | 4.47µM*
Cc1nc(CN2C(=O)COc3ccc(S(=O)(=O)NCc4ccccc4)cc32)no1 | / | -1.2 | / | / | / | /
SMILES | IDH1 R132H inh | LDHA block | GLP-1R agonist | GLP1R cytotox | PTHR1 agonist | GLP1R inv ag
Cn1cnc2c1c(=O)n(CC(=O)NCc1ccc(OC(F)(F)F)cc1)c(=O)n2C | / | -2.7 | / | / | / | /
CN(C)CCNc1nc2sc3c(c2c(=O)n1-c1ccccc1)CCCCC3 | 4.0% | -3.7 | 12.5% | -8.3% | i | ?
COC(=O)c1ccc(OC(=O)C23CCC(C)(C(=O)C2)C3(C)C)cc1 (stereo unspecified) | / | -3.4 | / | / | / | /
CC(C)c1ccc(NC(=O)CSC2=Nc3ccccc3C3=NC(CC(=O)NC4CCCCC4)C(=O)N23)cc1 (stereo unspecified) | -8.3% | 1.3 | / | -11.8% | 13.8% | 10µM*
S=C(NCc1ccccn1)Nc1ccc(Cl)cc1 | 2.7% | -3.0 | 6.5% | ? | i | ?
CCOC(=O)Cc1ccc(NC(=O)c2ccc(C(C)(C)C)cc2)cc1 | 8.0% | 1.3 | -10.8% | -19.8% | -12.4%[57.5 µM] | 5.01µM*
CC(C)OCCCNC(=O)CC1CC2CCC1C2 (stereo unspecified) | / | 9.5 | / | / | / | /
Cc1ccc(F)cc1NC(=O)N1CCN(C2c3ccccc3-c3ccccc32)CC1 | 11.6% | -1.0 | 2.1% | 2.7% | i | 12.6µM*
C/C(CCc1oc2ccc(Br)cc2c1-c1ccc(C)o1)=N/O | -6.1% | 3.8 | 2.2% | 7.9% | i | 10µM*
C=CCNC(=S)N/N=C/c1ccc(C(C)(C)C)cc1 | 2.7% | 2.4 | 11.7% | ? | -6.8% | 3.55µM*
CCN(CC(=O)Nc1cc(S(=O)(=O)N2CCCCC2)ccc1Cl)Cc1ccccc1 | 2.2% | 1.0 | 2.7% | 8.8% | -44.9% | 5.62µM*
O=C(CSc1ncnc2c1cnn2CCc1ccccc1)Nc1cccc(C(F)(F)F)c1 | 5.4% | -0.2 | -23.3% | -29.9% | -19.6%[57.5 µM] | 7.94µM*
CCCCC1CCC(C(=O)Nc2ccccc2N2CCOCC2)CC1 (stereo unspecified) | -4.7% | 4.4 | -5.7% | 2.8% | -17.8% | 10µM*
CCc1cc2ccccc2nc1SCC(=O)NC1CCCC1 | -10.0% | -3.5 | 17.5% | 11.2% | -9.5% | 10µM*
CC(c1ccccc1)c1nnc(NC(=O)c2ccc3c(c2)OCO3)s1 (stereo unspecified) | 18.0% | -2.5 | 1.9% | -56.8% | i | -18.6%
CCN(CC)S(=O)(=O)c1cccc(NC(=O)CN(C)C2CCCCC2)c1 | 7.5% | -6.6 | 9.2% | 0.4% | -5.2% | ?
c1ccc(COc2cccc(-c3cc4nc(NCCOc5ccccc5)ccn4n3)c2)cc1 | / | -10.1 | 3.0% | 5.6% | -13.6% | 10µM*
CNC(=O)C(C)Sc1nc2ccc(F)cc2c(=O)[nH]1 (stereo unspecified) | / | -0.8 | / | / | / | /
CN(C)CC/C=C1\c2ccccc2Sc2cc(F)c(Cl)cc21 | 3.7% | -2.0 | 0.0% | ? | -17.7% | 7.94µM*
